From the supplement of paper PMC10849652 come the findings set out here.

About 7,900 targets were measured; listed, in parts, are those with a hit and a random draw of the rest. About 0.6% of all pairs of compound and target were hits.

UniProt O60784, sequence (O60784 whole entry, looked up): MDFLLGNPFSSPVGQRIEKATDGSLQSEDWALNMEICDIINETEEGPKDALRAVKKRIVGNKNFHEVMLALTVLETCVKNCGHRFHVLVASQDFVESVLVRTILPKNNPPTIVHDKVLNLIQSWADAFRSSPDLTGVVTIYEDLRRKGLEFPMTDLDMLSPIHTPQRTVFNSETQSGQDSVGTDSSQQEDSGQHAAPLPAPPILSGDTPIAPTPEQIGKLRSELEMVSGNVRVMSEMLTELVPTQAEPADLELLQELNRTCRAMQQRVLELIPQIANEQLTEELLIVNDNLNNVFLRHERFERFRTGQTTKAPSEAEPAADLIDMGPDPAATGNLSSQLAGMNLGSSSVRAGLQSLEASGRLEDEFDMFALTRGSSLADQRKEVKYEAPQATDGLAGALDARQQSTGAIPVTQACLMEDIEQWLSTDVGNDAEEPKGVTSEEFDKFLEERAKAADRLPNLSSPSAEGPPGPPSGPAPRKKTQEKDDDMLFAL
UniProt Q6PID6, sequence (Q6PID6 whole entry, looked up): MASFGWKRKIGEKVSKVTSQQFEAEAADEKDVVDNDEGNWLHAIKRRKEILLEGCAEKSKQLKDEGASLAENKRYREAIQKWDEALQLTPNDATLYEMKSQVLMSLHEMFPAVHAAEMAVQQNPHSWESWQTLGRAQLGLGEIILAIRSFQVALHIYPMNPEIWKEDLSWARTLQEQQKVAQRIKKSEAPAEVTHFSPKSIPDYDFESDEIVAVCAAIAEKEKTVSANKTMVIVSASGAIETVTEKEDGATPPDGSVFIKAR
UniProt P54578, sequence (P54578 whole entry, looked up): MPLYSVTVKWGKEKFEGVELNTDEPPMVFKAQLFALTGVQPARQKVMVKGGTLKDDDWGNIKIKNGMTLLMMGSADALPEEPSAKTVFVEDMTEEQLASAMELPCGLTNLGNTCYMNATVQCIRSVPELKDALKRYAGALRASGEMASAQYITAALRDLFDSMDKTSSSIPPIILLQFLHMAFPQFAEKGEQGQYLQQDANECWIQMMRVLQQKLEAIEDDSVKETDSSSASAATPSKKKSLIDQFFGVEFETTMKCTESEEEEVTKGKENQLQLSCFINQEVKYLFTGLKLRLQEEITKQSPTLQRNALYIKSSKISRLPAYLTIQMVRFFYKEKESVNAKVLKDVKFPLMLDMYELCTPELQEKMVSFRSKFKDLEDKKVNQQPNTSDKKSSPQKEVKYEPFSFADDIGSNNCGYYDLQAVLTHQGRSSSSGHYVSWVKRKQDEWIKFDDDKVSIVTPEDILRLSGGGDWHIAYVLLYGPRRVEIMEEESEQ
UniProt Q9BUB7, sequence (Q9BUB7 whole entry, looked up): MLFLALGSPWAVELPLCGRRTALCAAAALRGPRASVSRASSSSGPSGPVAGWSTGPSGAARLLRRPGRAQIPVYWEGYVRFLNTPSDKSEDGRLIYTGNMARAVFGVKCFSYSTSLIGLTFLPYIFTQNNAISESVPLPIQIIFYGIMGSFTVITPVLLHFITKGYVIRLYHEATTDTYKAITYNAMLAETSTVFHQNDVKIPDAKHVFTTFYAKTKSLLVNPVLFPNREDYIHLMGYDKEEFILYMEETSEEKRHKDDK
UniProt P49815, sequence (P49815 whole entry, looked up): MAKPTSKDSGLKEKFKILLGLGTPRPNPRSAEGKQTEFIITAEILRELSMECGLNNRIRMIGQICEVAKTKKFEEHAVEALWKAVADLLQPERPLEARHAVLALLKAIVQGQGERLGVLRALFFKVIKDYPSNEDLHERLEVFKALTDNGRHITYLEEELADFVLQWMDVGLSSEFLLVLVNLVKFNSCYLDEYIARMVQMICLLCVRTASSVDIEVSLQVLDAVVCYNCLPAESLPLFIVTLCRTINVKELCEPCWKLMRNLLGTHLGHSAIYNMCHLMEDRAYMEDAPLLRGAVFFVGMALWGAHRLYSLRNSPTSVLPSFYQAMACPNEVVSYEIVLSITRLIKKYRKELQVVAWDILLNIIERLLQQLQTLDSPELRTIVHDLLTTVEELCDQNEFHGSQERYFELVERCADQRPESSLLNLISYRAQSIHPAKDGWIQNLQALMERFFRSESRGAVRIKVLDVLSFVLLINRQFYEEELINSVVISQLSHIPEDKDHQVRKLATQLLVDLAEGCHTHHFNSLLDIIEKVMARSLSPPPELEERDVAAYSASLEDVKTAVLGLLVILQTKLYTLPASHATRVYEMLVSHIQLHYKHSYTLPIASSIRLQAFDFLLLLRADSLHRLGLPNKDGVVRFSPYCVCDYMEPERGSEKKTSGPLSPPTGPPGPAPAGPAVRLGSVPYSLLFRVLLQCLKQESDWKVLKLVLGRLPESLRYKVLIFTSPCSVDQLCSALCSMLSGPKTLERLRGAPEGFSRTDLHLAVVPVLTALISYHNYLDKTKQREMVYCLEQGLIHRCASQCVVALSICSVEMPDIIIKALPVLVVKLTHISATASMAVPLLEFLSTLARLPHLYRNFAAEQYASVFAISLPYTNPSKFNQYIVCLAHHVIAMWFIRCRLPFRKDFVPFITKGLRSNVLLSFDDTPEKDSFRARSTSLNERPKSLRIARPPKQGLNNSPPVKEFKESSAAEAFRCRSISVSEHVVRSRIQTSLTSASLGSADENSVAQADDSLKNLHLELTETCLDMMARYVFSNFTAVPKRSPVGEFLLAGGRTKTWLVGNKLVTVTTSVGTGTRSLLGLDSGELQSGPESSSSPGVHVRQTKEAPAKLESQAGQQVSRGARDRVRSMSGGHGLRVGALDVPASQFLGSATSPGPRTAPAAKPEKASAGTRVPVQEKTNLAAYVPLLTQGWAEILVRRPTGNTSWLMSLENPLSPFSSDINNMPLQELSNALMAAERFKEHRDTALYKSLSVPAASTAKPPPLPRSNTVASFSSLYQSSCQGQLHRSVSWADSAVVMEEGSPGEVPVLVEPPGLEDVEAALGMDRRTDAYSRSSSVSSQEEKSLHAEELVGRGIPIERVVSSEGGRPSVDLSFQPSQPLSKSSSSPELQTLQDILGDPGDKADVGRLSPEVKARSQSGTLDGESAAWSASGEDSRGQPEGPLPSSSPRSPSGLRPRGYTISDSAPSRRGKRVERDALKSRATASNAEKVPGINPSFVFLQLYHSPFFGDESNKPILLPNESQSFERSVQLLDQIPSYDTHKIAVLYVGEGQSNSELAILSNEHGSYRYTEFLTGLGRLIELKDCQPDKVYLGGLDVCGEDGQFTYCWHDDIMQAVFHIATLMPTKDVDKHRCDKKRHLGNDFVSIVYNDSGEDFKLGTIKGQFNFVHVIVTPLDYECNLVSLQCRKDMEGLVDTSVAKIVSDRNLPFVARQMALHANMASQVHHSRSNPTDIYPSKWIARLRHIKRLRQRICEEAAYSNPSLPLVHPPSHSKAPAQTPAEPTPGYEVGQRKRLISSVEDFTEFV
UniProt O95857, sequence (O95857 whole entry, looked up): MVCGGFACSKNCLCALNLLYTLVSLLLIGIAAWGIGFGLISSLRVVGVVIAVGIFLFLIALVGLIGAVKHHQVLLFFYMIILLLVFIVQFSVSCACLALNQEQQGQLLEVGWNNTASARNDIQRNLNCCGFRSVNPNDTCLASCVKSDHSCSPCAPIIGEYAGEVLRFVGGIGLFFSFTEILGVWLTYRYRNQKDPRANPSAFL
UniProt P0CG48, sequence (P0CG48 whole entry, looked up): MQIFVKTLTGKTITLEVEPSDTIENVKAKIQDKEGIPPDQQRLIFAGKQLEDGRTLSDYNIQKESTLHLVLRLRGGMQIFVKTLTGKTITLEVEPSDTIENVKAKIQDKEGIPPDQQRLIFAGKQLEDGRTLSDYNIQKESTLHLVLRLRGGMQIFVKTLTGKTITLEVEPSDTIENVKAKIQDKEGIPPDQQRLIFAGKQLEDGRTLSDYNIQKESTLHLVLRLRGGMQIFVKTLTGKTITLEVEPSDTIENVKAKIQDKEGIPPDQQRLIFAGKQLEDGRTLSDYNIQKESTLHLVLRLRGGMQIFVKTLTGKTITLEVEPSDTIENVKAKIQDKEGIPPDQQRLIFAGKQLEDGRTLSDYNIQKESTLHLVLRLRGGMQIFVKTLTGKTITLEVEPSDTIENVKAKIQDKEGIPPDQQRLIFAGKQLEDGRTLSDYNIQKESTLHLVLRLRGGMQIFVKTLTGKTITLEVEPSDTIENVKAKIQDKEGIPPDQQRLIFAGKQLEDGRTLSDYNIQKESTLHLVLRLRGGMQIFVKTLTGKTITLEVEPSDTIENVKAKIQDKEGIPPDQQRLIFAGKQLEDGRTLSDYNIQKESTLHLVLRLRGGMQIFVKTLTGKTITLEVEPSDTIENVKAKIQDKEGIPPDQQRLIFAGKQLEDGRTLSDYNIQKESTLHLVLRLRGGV
UniProt Q629K1, sequence (Q629K1 whole entry, looked up): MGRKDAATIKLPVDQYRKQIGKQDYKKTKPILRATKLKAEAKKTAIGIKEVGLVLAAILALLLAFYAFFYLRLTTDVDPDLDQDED
UniProt Q7Z7N9, sequence (Q7Z7N9 whole entry, looked up): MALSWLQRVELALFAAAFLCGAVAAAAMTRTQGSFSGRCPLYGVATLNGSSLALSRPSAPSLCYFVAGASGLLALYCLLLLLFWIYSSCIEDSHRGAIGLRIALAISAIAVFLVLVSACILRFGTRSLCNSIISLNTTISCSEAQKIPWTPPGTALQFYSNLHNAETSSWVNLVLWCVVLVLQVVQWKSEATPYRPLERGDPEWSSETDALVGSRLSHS
UniProt Q16763, sequence (Q16763 whole entry, looked up): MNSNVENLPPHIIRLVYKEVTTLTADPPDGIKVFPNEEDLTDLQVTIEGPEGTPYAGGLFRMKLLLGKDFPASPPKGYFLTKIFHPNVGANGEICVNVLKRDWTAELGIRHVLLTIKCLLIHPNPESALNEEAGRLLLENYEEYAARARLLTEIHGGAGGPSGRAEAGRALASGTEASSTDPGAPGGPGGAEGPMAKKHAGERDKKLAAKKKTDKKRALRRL

Compound in one assay: C1=CC=C(C=C1)[C@H](COC2=CC3=C(C=C2)NC(=O)N3)NC(=O)C4=CC=CN(C4=O)CC5=CC(=C(C=C5)F)F
Description: log2 fold change, soluble protein after heating vs DMSO (PISA); higher = thermal stabilisation; K562 cells, 10 uM, 30 min; active = over 0.2 and 3.5 SD of the protein, either way, in both replicates (recomputed). Put shortly: (§1)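 K562 cells at 2×10^6 cells/mL were given 10 μM compound for 30 min. Aliquots then went through 3 min of heating across 48°C-58°C, were pooled, and were extracted in PBS with 0.5% NP-40 at 4°C, and the supernatant after 21,000xg for 90 min was quantified by TMTpro 16plex LC-MS/MS with channel sums equalised. Thermal stability relative to control samples, from duplicates, is given as log2 fold change.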
For TMEM268 isoform 3 (UniProt Q5VZI3), the log2 fold change is -0.008 (inactive).

With USP25 isoform 3 (UniProt Q9UHP3), the log2 fold change was -0.02 (inactive).

In the case of TMEM70 (UniProt Q9BUB7), the log2 fold change was -0.002 (inactive).

In the case of TMTC3 (UniProt Q6ZXV5), the log2 fold change is -0.012 (inactive).

Consider TTI2 (UniProt Q6NXR4), for which the log2 fold change is 0.07 (inactive).

As for WDR46, A0A0G2JJL1, the log2 fold change was 0.129 (inactive).

For the target UBAP2L (UniProt F8W726), the log2 fold change is -0.05 (inactive).

Take USP9X (UniProt Q93008): the log2 fold change is -0.049 (inactive).

Regarding UBE3B (UniProt Q7Z3V4), the log2 fold change was -0.081 (inactive).

Regarding TRIQK (UniProt Q629K1), the log2 fold change was 0.098 (inactive).

For the target UBC (UniProt P0CG48), the log2 fold change was 0.023 (inactive).

Turning to TXNRD1 isoform 7 (UniProt Q16881), the log2 fold change was 0.046 (inactive).

As to TTC26, the log2 fold change was 0.06 (inactive).

In the case of TOM1 (UniProt O60784), the log2 fold change is -0.077 (inactive).

Regarding TMEM179B (UniProt Q7Z7N9), the log2 fold change is -0.065 (inactive).

In the case of UBE2S (UniProt Q16763), the log2 fold change is 0.002 (inactive).

As for TSC2 (UniProt P49815), the log2 fold change was 0.062 (inactive).

On to TMEM41A (UniProt Q96HV5), for which the log2 fold change is 0.01 (inactive).

On to TTC33 (UniProt Q6PID6), for which the log2 fold change was -0.142 (inactive).

On to WARS1 (UniProt G3V277), for which the log2 fold change is -0.075 (inactive).

On to WDR46 (UniProt O15213), for which the log2 fold change was 0.058 (inactive).

For TSPAN13 (UniProt O95857), the log2 fold change was -0.195 (inactive).

With WDR47 (UniProt O94967), the log2 fold change is 0.019 (inactive).

For the target U2AF1L5 (UniProt P0DN76), the log2 fold change is -0.008 (inactive).

As to TP53BP1 isoform 2 (UniProt Q12888), the log2 fold change was -0.025 (inactive).

On to VDAC1 (UniProt C9JI87), for which the log2 fold change is -0.132 (inactive).

Turning to TOM1 isoform 2 (UniProt O60784), the log2 fold change is 0.044 (inactive).

For TRMT2A (UniProt Q8IZ69), the log2 fold change was -0.008 (inactive).

With USP14 (UniProt P54578), the log2 fold change is -0.031 (inactive).

Compound in another assay: CC1=C(SC2=C1C(=N[C@H](C3=NN=C(N32)C)CC(=O)N)C4=CC=C(C=C4)Cl)C
The description is as above. Put shortly: as §1
As for ULBP1 (UniProt Q9BZM6), the log2 fold change was 0.014 (inactive).

For TMEM268 isoform 3 (UniProt Q5VZI3), the log2 fold change was 0 (inactive).

In the case of USP25 isoform 3 (UniProt Q9UHP3), the log2 fold change was 0.024 (inactive).

Consider TMEM70 (UniProt Q9BUB7), for which the log2 fold change was 0.065 (inactive).

As to TMTC3 (UniProt Q6ZXV5), the log2 fold change was 0.019 (inactive).

On to TTI2 (UniProt Q6NXR4), for which the log2 fold change is 0.027 (inactive).

Consider TMEM104 (UniProt Q8NE00), for which the log2 fold change is 0.001 (inactive).

Regarding USP9X (UniProt Q93008), the log2 fold change is 0.028 (inactive).

Turning to UBE3B (UniProt Q7Z3V4), the log2 fold change was -0.147 (inactive).

Consider TRIQK (UniProt Q629K1), for which the log2 fold change is 0.028 (inactive).

In the case of UBC (UniProt P0CG48), the log2 fold change was 0.087 (inactive).

Regarding TVP23C (UniProt Q96ET8), the log2 fold change is 0.048 (inactive).

As for TMEM179B (UniProt Q7Z7N9), the log2 fold change is 0.081 (inactive).

Consider UBE2S (UniProt Q16763), for which the log2 fold change is 0.053 (inactive).

With TSC2 (UniProt P49815), the log2 fold change was 0.099 (inactive).

Turning to TOM1L2 (UniProt Q6ZVM7), the log2 fold change is 0.138 (inactive).

Take TTC33 (UniProt Q6PID6): the log2 fold change was 0.018 (inactive).

In the case of WDR46 (UniProt O15213), the log2 fold change was -0.35 (inactive).

On to TSPAN13 (UniProt O95857), for which the log2 fold change was 0.023 (inactive).

As for WDR47 (UniProt O94967), the log2 fold change is 0.004 (inactive).

With TP53BP1 isoform 2 (UniProt Q12888), the log2 fold change is -0.016 (inactive).

Turning to TRIM5 (UniProt Q9C035), the log2 fold change is 0.021 (inactive).

VDAC1 (UniProt C9JI87): the log2 fold change was -0.004 (inactive).

For XRCC1 (UniProt P18887), the log2 fold change was 0.091 (inactive).

Consider TOM1 isoform 2 (UniProt O60784), for which the log2 fold change was 0.001 (inactive).

For the target TRMT2A (UniProt Q8IZ69), the log2 fold change is -0.042 (inactive).

Turning to USP14 (UniProt P54578), the log2 fold change is 0.03 (inactive).
